Results from PubChem BioAssay.

What follows are compounds tested on Human papillomavirus type 1a E7 protein (residues 1-88) (assay: HPV1a E7 small-molecule binders, primary screen, biochemical, small-molecule microarray, residues 1-88, 635 nm (AID 1129)). Conditions: small-molecule microarray binding, fluorescence 635 nm; higher = more signal.

| Compound | composite z-score |
| --- | --- |
| C=C(COC)/C(=C/C[C@@H](OC(C)=O)c1cccc(OCCO)c1)c1cc(C(=O)OC)ccc1OC | 0.0995 |
| CC(C)(C)OC(=O)CC[C@]1(C(=O)NCCN2CCOCC2)N=C(c2ccc(OCCCO)cc2)O[C@H]1c1ccccc1CN=[N+]=[N-] | 1.17 |
| CC(=O)NCCCC[C@@H]1NC(=O)[C@@H]2C[C@H](C(=O)NCCCCCCN(C)C)[C@H](c3ccc(O)cc3)N2C1=O | 1.26 |
| Cc1ccc(S[C@]2(C(=O)O)CC(=O)N(Cc3ccccc3)[C@@H]2c2ccc(CO)cc2)cc1 | 0.0745 |
| O=C1c2ccccc2[C@](Cc2ccccc2I)(C(=O)NCC(F)(F)F)[C@H](c2ccc(CO)cc2)N1Cc1ccccc1C(F)(F)F | 1.22 |
| O=C1OCCC=C[C@H]2OC34C=CCN(Cc5ccccc5)C(=O)[C@H]3N(CCO)C(=O)[C@@H]4C12 (stereo not given in full) | -1.18 |
| C=CCNC(=O)[C@H]1[C@@H]2C(=O)O[C@@H](c3ccccc3)[C@@H](c3ccccc3)N2[C@@H](c2ccccc2OCCO)[C@]12C(=O)N(C(=O)OCCOC)c1ccc(C#CCC(C(=O)OC)C(=O)OC)cc12 | 1.2 |
| COc1ccc([Si](C)(C)[C@H]2[C@H](CC(=O)N3Cc4ccccc4C[C@H]3CO)O[C@@]3(C(=O)N(Cc4cccc(N5CCOC5=O)c4)c4ccccc43)[C@@H]2C)cc1 | 0.533 |
| CC(C)N1CC=CC23O[C@@H]4/C=C\CCCOC(=O)C4[C@H]2C(=O)N(CCO)[C@@H]3C1=O (stereo not given in full) | -0.328 |
| CC(C)CN1C(=O)[C@@]2(Cc3ccccc31)c1ccccc1C(=O)N(C1CCCCC1)[C@H]2c1ccc(CO)cc1 | -1.05 |
